Screening data from PubChem.
Shown are actives, neighbours in structure and some others; about 2.9% of the full set was active somewhere.
KLK7 zymogen act = proKLK7 (human) activation, primary screen | purified proKLK7, EDANS-DABCYL substrate fluorescence; 100% is mature enzyme control, 0% vehicle | P49862 | AID 652039 | activation, % at 7 µM | 370,000 tested, 0.9% active;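 active = activation above the mean of all tested compounds plus 3 SD, computed per campaign excluding outliers beyond control limits, cut at about 13% in these data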
PLC-gamma1 inh = PLC-gamma1 (human) inhibition, primary screen; P19174; purified PLC-gamma1, fluorogenic substrate, fluorescence; inhibition, % at 12.2 µM; 370,000 tested, 0.84% active; AID 720700; in the data active = inhibition above about 9.5%
ADAM17 inh = inhibits human ADAM17 | P78536 | recombinant ADAM17, EDANS/DABCYL FRET peptide cleavage | inhibition, % at 6.95 µM | 370,000 tested, 0.83% active | AID 720648;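 active = inhibition above the mean of compounds lying between control limits plus 3 SD, set per campaign, cut at about 8.5% in these data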;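 also: 0% = DMSO-only wells as the low control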
ADAM10 inh = ADAM10 inhibition, QFRET primary screen | O14672 | recombinant ADAM10, EDANS/DABCYL FRET peptide cleavage, 3 h | inhibition, % at 7 µM | 370,000 tested, 0.62% active | AID 720582;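 active = inhibition above a per-campaign cutoff equal to the mean of compounds falling between control-based bounds plus 3 SD, cut at about 20% in these data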;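 also: 0% = DMSO wells while the 100% control is not disclosed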
PLCb3 inh = blocks human PLC-beta3 enzyme activity; Q01970; Purified PLC-beta3, fluorogenic substrate, fluorescence; inhibition, % at 12.2 µM; 370,000 tested, 0.18% active; AID 720704; in the data active = inhibition above about 11%;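 also: 0% = median of compound wells on plate and 100% = full blocker control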
Target sequence (Q01970 whole entry, looked up): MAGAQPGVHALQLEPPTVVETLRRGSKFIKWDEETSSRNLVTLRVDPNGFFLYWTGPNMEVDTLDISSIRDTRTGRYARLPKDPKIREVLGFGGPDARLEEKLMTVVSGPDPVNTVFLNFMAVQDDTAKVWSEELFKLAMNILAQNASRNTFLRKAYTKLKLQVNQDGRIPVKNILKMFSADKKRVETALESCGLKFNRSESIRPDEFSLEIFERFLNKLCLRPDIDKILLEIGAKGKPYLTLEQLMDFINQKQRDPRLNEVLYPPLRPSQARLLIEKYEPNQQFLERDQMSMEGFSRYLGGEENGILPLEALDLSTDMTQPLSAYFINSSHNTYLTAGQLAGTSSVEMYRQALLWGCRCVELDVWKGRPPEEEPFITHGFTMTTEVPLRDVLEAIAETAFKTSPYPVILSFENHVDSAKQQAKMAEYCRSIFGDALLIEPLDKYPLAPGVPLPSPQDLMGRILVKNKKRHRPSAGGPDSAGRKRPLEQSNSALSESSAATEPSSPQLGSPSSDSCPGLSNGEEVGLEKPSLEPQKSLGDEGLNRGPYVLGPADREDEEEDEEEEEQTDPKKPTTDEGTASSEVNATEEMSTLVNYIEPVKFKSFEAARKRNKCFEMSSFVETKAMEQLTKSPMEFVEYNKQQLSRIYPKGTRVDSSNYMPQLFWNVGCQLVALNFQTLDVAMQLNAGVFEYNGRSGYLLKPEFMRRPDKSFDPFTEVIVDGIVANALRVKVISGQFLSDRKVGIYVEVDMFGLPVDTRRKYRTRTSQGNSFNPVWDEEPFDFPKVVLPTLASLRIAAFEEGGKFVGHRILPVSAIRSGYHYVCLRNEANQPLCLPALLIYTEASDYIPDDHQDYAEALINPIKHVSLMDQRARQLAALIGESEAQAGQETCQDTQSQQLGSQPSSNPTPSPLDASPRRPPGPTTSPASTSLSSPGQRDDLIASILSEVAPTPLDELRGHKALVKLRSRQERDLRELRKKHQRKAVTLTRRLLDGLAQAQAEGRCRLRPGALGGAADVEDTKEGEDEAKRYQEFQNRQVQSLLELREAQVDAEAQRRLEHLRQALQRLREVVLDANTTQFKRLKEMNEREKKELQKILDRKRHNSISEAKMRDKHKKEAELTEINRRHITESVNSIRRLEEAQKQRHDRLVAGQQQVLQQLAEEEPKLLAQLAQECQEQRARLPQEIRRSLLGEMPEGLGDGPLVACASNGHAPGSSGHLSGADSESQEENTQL
ADAM10 confirm = confirmation of inhibitors of human ADAM10; ADAM10 QFRET peptide cleavage, EDANS fluorescence; shares compounds with ADAM10 inh; inhibition, % at 6.95 µM; 2,100 tested, 1% active;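 active = inhibition above about 20% chosen separately for each screening run, limit read from the data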;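 also: 0% = DMSO wells and 100% = marimastat wells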
ADAM17 ctr = ADAM17 inhibition, counter-screen for ADAM10 exosite hits; inhibition, % at 6.95 µM; AID 743214; 2,100 tested, 0.5% active; shares compounds with ADAM10 inh; ADAM17 QFRET peptide cleavage, EDANS fluorescence;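 active = mean triplicate inhibition above the solvent-only control wells' mean plus 3 SD, cut at about 12% in these data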;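 also: 0% = DMSO wells and 100% = marimastat wells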
Starred values were filed as active, the others as inactive; . = not tested or not shown.

SMILES | KLK7 zymogen act | PLC-gamma1 inh | ADAM17 inh | ADAM10 inh | PLCb3 inh | ADAM10 confirm | ADAM17 ctr
CCOC(=O)CN1CCCc2nc(-c3ccc(OC)cc3)ccc21 | 12 | -260 | -125 | -450 | -354 | . | .
Cc1cc(=O)oc2n[nH]c(-c3ccccc3)c12 | 1 | -22 | -22 | -86 | -25 | . | .
CN(Cc1cn(Cc2ccc(F)cc2)nn1)C1CN(Cc2cn(Cc3ccc(F)cc3)nn2)S(=O)(=O)C1 (stereo not drawn) | -1 | 0 | -4 | -7 | 2 | . | .
O=C(CNC(=O)c1ccccc1)NCC(=O)OCC(=O)c1ccc(F)cc1 | 0 | 2 | -3 | 1 | 3 | . | .
O=C(CCN1C(=O)CSc2ccccc21)Nc1ccc(C(F)(F)F)cc1 | -1 | 0 | -1 | -8 | -9 | . | .
COc1ccc(CN2CN3Cc4ccc(C)cc4C3CS2(=O)=O)cc1 (stereo not drawn) | 0 | -6 | 1 | 3 | -7 | . | .
COc1cc(/C=C2\SC(=S)N(CCC(=O)Nc3cccc(O)c3)C2=O)cc(OC)c1OC | -2 | -16 | 6 | 21* | -26 | 5 | 2
Cn1c(=O)c([N+](=O)[O-])c(N2CCSCC2)c2ccccc21 | -1 | 0 | -2 | 1 | 5 | . | .
COc1cc(NC(=O)c2cc(-c3ccccc3Cl)on2)cc(OC)c1OC | 0 | -3 | 3 | 33* | -10 | 4 | 1
CCOC(=O)/C(C#N)=C1/SC(CC)C(=O)N1c1ccc(C)cc1 (stereo not drawn) | -1 | 2 | 7 | 9 | -2 | . | .
O=C(NCc1cn(-c2ccccc2)nc1-c1ccc(F)cc1)c1cccc([N+](=O)[O-])c1 | 0 | 2 | 9 | 21* | 6 | 7 | 2
O=S(=O)(NCC(Nc1ccc(Cl)cc1)c1ccccc1)c1ccc(Cl)cc1 (stereo not drawn) | 0 | 3 | 7 | 23* | 1 | 12 | 4
Cc1cc(OC(C)CCN2CCC(C(O)(c3ccccc3)c3ccccc3)CC2)ccc1Br (stereo not drawn) | 0 | 5 | 4 | 9 | 2 | . | .
CCN(CC)S(=O)(=O)c1ccc(OC)c(NC(=O)c2ccc(-n3cncn3)c([N+](=O)[O-])c2)c1 | 0 | -1 | 0 | 1 | -5 | . | .
COc1ccc(NC(=O)CCC(=O)Nc2nnc(C(C)C)s2)cc1Cl | 1 | 0 | -3 | 2 | -6 | . | .
Cc1ccc(-c2n[nH]c(=S)n2/N=C/C=C\c2ccccc2[N+](=O)[O-])cc1 | 0 | 4 | 8 | 29* | 6 | 1 | 0
Cc1cc(Nc2ccccc2)n(-c2nc3ccccc3[nH]2)n1 | 1 | -1 | 5 | 21* | 1 | 9 | 3
Cc1nn(C)c(C(=O)N/N=C/c2cccc(Oc3ccccc3)c2)c1Br | 0 | 5 | 1 | 24* | -2 | 3 | 1
CCOc1ccccc1C1C(C(N)=O)=C(C)Nc2nc(CCCO)nn21 (stereo not drawn) | 1 | -2 | -3 | -37 | -5 | . | .
CCN(CC)C(=O)CSc1nc2c(sc(=S)n2-c2ccccc2)c(=O)n1-c1ccc(OC)c(OC)c1 | 0 | 5 | 1 | -5 | -2 | . | .
O=C1CSC(c2cccc(F)c2)N1c1c(F)cccc1F (stereo not drawn) | 0 | 8 | 1 | 23* | 7 | 0 | 0
Cc1ccc(NC(=O)C(C)c2ccc([N+](=O)[O-])cc2)cc1Cl (stereo not drawn) | 0 | 3 | 7 | 24* | 2 | 5 | 1
CCOc1ccc(-n2c(SCC(=O)Nc3ccc4cn[nH]c4c3)nnc2-c2ccncc2)cc1 | 0 | 2 | 2 | 5 | 4 | . | .
COc1ccc(/C=N/NC(=O)c2ccc(NC(=O)c3cccc([N+](=O)[O-])c3)cc2)c(OC)c1 | 0 | 1 | -1 | 3 | -2 | . | .
C=CCSc1nc(N)c(NC(=O)c2ccco2)c(=O)[nH]1 | 0 | 2 | 2 | -11 | 2 | . | .
SMILES | KLK7 zymogen act | PLC-gamma1 inh | ADAM17 inh | ADAM10 inh | PLCb3 inh | ADAM10 confirm | ADAM17 ctr
Cc1ccc(S(=O)(=O)Nc2ccccc2-c2ccccc2NS(=O)(=O)c2ccc(C)cc2)cc1 | -1 | 0 | 5 | 21* | -2 | 0 | 0
COC(=O)c1sc2ccccc2c1-n1cccc1C(=O)C(=O)Nc1ccc(OC)cc1 | -3 | -16 | 8 | 22* | -13 | 5 | 3
N/C(=N\O)c1ccc(N2CCN(c3ncccc3C(F)(F)F)CC2)nc1 | -1 | 5 | 1 | -2 | -5 | . | .
Cc1cc(=O)[nH]c2nnc(-c3ccc(Cl)cc3)n12 | 0 | 1 | -1 | -6 | -2 | . | .
CC(=O)c1ccc(NC(=O)COC(=O)c2ccccc2N=Nc2ccc(N(C)C)cc2)cc1 | 0 | 0 | 8 | 22* | 4 | 1 | 1
O=C(c1cccc(F)c1)N1CCN(C(=O)c2cc3nc(-c4ccco4)cc(C(F)(F)F)n3n2)CC1 | -6 | -125 | -22 | -57 | -166 | . | .
CCCCn1c(N)c(N(CCC(C)C)C(=O)c2ccc(N3CCCC3=O)cc2)c(=O)[nH]c1=O | 0 | -4 | -3 | 63* | -3 | 4 | 3
O=C(Nc1cc(Sc2ccccn2)cc([N+](=O)[O-])c1)c1cccc(Cl)c1 | -1 | 0 | 7 | 20* | 4 | 7 | 3
CC(=O)N[C@@H](Cc1c[nH]c2ccccc12)C(=O)OCc1cc(C(F)(F)F)cc(C(F)(F)F)c1 | 0 | 1 | 3 | 24* | -1 | -1 | -1
O=C(Oc1cccc(NC(=O)c2ccco2)c1)c1ccc(Br)c(S(=O)(=O)N2CCCCC2)c1 | 1 | 5 | 13* | 28* | 9 | 3 | 1
CCC(=O)Nc1c2c(nn1-c1ccc(OC)cc1)CS(=O)C2 (stereo not drawn) | 0 | 0 | -3 | -14 | 5 | . | .
O=C(CCN1CCN(Cc2ccccc2)CC1)Nc1ccc(OCc2ccccc2)cc1 | 0 | 7 | 2 | 21* | 7 | 4 | 1
COc1cccc(NC(=O)c2cc(-c3ccco3)nc3ccccc23)c1 | -8 | -66 | -30 | -86 | -91 | . | .
O=C(Nc1ccc(OCC(F)(F)C(F)F)c(C(F)(F)F)c1)c1ccccc1 | 1 | -4 | 7 | 24* | 0 | 3 | 0
O=[N+]([O-])c1cc(S(=O)(=O)Nc2cccc(C(F)(F)F)c2)ccc1-n1nnc2ccccc21 | 0 | 1 | 6 | 23* | -5 | -1 | 0
C[C@@H]1CCCCO[C@H](CN(C)S(=O)(=O)c2cccs2)[C@@H](C)CN([C@H](C)CO)C(=O)c2cc(NC(=O)Nc3ccc4c(c3)OCO4)ccc2O1 | 0 | 0 | 5 | 20* | -2 | 5 | 1
